High-throughput results deposited in PubChem by National Center for Advancing Translational Sciences (NCATS).
The list is not random: actives were taken first. Their share in the collection is about 5.2%.
Sfp PPTase inh – blocks B. subtilis Sfp PPTase activity | Biochemical Sfp PPTase activity, qHTS | Q9F4F7 | Potency, µM, for inactives: largest response in the series, negative = inhibition, actives largely listed as inhibitors | 310,000 tested, 3.5% active | AID 1490;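 also: the enzyme is Sfp with the accession as filed and its product quenches rhodamine fluorescence; potency is read from the fitted curve at half-maximal effect; 0% = enzyme reaction without inhibitor and -100% = no enzyme wells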
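After 15 min at room temperature with compound, 15 nM Sfp received 5 uM rhodamine-CoA plus 12.5 uM BHQ-2-ybbR (50 mM Hepes pH 7.6, 10 mM MgCl2). Rate came from the fluorescence difference over 30 min, ex 525/em 598 nm.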
Tau fibril FP – tau fibrillization inhibition (FP) | AID 1468 | 280,000 tested, 0.39% active | Potency, µM (doses to about 57.7 µM), without a hit: at the highest dose activity, negative = inhibition, actives largely listed as inhibitors | P10636 | K18 P301L tau heparin fibrillization, Alexa594 FP, 6 h; also: potency is read from the fitted curve at half-maximal effect; nearly all actives have a fitted effect of over 55% in size
Target sequence (P10636 561-689 P618L limits assumed): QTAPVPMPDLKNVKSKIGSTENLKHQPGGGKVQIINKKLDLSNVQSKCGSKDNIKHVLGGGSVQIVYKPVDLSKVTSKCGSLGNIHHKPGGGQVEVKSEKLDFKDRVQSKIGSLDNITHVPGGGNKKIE
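Recombinant K18 P301L […], labeled with Alexa 594 at 0.24 uM over 15 uM unlabeled; heparin inducer 20 uM final; 37 C, 6 hr; FP endpoint.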
Coupling enz – counter-screen for Giardia aldolase inhibitors: coupling enzyme system | coupling enzyme system counterscreen, AmpLite Red fluorescence | activity change, negative = inhibition, % at 58.2 µM, hits read low | 290,000 tested, 0.67% active | AID 2472; in the data active = activity change below about -30%
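Activity here indicates interference with the coupling reaction, not aldolase inhibition. Compounds at 57.5 uM final met coupling enzymes for 10 min at RT; substrate and AmpLite Red detection followed, with a 525/598 nm fluorescence read after 20 min.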
Tau fluor counter – counter-screen for tau fibril formation inhibitors | 280,000 tested, 0.93% active | Potency, µM (series often up to 57.7 µM), without a hit: at the highest dose activity change, negative = decrease | AID 1463 | tau K18 P301L Alexa594 fluorescence, heparin fibrillization; also: potency is read from the fitted curve at half-maximal effect; nearly all actives have a fitted effect of over 55% in size
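Human tau K18 P301L (15 uM unlabeled, 0.24 uM Alexa 594-labeled) in 100 mM sodium acetate pH 7 with 20 uM heparin, 6 hr at 37 C. ThT 30 uM added, 1 hr ambient; Alexa 594 FP and total fluorescence read at 555/632 nm.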
Tau fibril ThT – blocks human tau fibril formation measured by thioflavin T. 270,000 tested, 2.1% active. P10636. Potency, µM (doses to about 57.4 µM), without a hit: at the top dose activity, negative = inhibition, hits mostly inhibitors. recombinant tau K18 P301L, heparin-induced fibrillization, ThT fluorescence; also: potency is read from the fitted curve at half-maximal effect; nearly all actives have a fitted effect of over 55% in size
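ThT emission at 510 nm, taken 1 hr after adding 30 uM dye, quantifies aggregates formed when 20 uM heparin acts on human tau K18 P301L for 6 hr at 37 C.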
* = called active by the depositor; ? = inconclusive; nt = not tested or not shown; [ ] = another dose, or the depositor's remark. Unless noted, calls follow the shape of the dose curve; as a rule, active = well fitted curve in the direction sought with a large enough effect; inconclusive = small, poorly fitted or top-dose-only effect, or another doubt; inactive = no such curve, though single readings can be large; an effect the other way counts as inactive or inconclusive. Unless noted, % is scaled to controls: 0 for no effect and ±100 for the full control effect.

SMILES	Sfp PPTase inh	Tau fibril FP	Coupling enz	Tau fluor counter	Tau fibril ThT
Cc1ccc(/C=C2\CCCC3=C2NC(=S)NC3c2ccc(C)cc2)cc1 (stereo not given)	25.1µM*	-2.5%	-0.3	-14.9%	?
CCOc1ccc(/C=C/c2nc3ccccc3n2S(=O)(=O)c2ccc(Br)cc2)cc1	nt	?	nt	-25.3%	-17.3%
C1=CC2c3ccccc3NC(c3ccncc3)C2C1 (stereo not given)	31.6µM*	?	-41.4*	?	22.4µM*
COc1ccc(C[C@@H]2CN3C(=NC[C@@H]3C)N2C[C@H](C)NC(=O)CCC2CCCCC2)cc1	50.1µM*	9.7%	1.2	3.8%	-15.7%
CCOC(=O)CSc1nsc(SCC(=O)OCC)c1C#N	7.2%	8.4%	6.8	-8.2%	?
Cc1cccc(NC(=O)C2CCCN(S(=O)(=O)c3ccc(Br)s3)C2)c1 (stereo not given)	nt	-19.6%	nt	?	?
Cc1ccc(/C=C/C(=O)Nc2ncc(C)s2)o1	12.6µM*	-13.4%	-10.7	-18.4%	?
CN1CCc2c(sc3c2C(=O)NC(c2cccc(OC(=O)c4cccs4)c2)N3)C1 (stereo not given)	-29.8%	-2.0%	-9.4	-14.6%	?
CCN(Cc1nc(-c2ccc(OC)cc2)oc1C)S(=O)(=O)c1ccc(C)cc1	nt	11.3%	nt	-15.9%	-13.5%
CN(C)c1ccc(/C=C/C(=O)c2ccc3c(c2)OCCO3)cc1[N+](=O)[O-]	-3.3%	4.5%	0.2	?	3.55µM*
COc1cccc(C(=O)Nc2sc3c(c2C#N)CCN(C(C)=O)C3)c1	39.8µM*	-8.0%	-14.4	-11.3%	?
COc1cc(/C=C/C(=O)OCC(=O)Nc2cc(S(=O)(=O)N3CCCCC3)ccc2C)ccc1O	15.0%	10.2%	1.1	?	-4.8%
Cc1cc(C)cc(OC(=O)c2cc(-c3ccc4c(c3)OCCO4)on2)c1	nt	-11.0%	nt	-15.7%	?
N#Cc1ccc(N=c2ssnc2Cl)cc1	8.91µM*	?	4.2	-16.7%	20µM*
O=[N+]([O-])c1ccc(O)c(N=Cc2sc3ccccc3c2O)c1	-9.3%	1.7%	-12.5	?	4.47µM*
COCCn1nnnc1C(c1cc2cc(OC)c(OC)cc2[nH]c1=O)N1CCN(c2ccc(O)cc2)CC1 (stereo not given)	?	9.7%	5.1	12.0%	10.5%
COc1cc(NC(=O)Cc2c(C(=O)O)c(C)cn2C)cc(OC)c1	nt	-2.3%	nt	-6.3%	-0.3%
O=C(NCCc1ccccc1)c1ccc(Cn2c(SCc3ccccc3F)nc3cccnc32)cc1	nt	3.8%	nt	-19.6%	-4.7%
Cc1ccc(S(=O)(=O)N2CCOCC2)cc1NC(=O)CSc1n[nH]c(N)n1	19.8%	0.5%	-0.7	2.3%	5.2%
CC(C)(C)C(=O)Nc1nc(=S)ss1	22.4µM*	?	4.2	-10.7%	?
Oc1ccccc1/C=N/N1CCN(c2ccccn2)CC1	10.9%	-2.9%	-1.2	-24.9%	?
CCc1ccc(OCC(O)CN2CCC(CN3C(=O)c4cccc5cccc(c45)C3=O)CC2)cc1 (stereo not given)	50.1µM*	-5.3%	0.6	-15.8%	?
CN1C(=O)CC[C@@H]1c1cccnc1	-1.7%	nt	-2.2	nt	nt
COc1ccc(C2Nc3ccccc3C(=O)N2Cc2ccco2)cc1COc1ccc(F)cc1 (stereo not given)	39.8µM*	0.4%	1.5	-7.5%	-7.3%
CCOc1ccc(-n2c(-c3ccco3)n[nH]c2=S)cc1	50.1µM*	-8.0%	3.9	-15.6%	-11.9%
SMILES	Sfp PPTase inh	Tau fibril FP	Coupling enz	Tau fluor counter	Tau fibril ThT
CCc1cccc(NC(=O)CCN2C(=O)c3ccccc3Sc3ncccc32)c1	nt	0.9%	nt	-7.6%	-0.3%
O=C(NCCC1=CCCCC1)c1ccc2c(c1)sc1nc(-c3ccc(F)cc3)cn12	nt	-2.7%	nt	-2.1%	3.9%
Cc1cccc(NC(=O)c2oc3ccc(S(=O)(=O)N4CCCCC4)cc3c2C)c1C	nt	6.6%	nt	-8.7%	0.4%
CC(=O)Nc1ccc(NC(=O)Nc2sc3nc4n(c(=O)c3c2C)CCC(C)CC4)cc1 (stereo not given)	nt	-4.3%	nt	?	?
O=C(NNC(=S)NC(=O)c1ccccc1[N+](=O)[O-])c1ccccc1Cl	8.4%	-4.4%	1.3	1.6%	?
O=[N+]([O-])c1cccc(/C=N/Nc2nnc(-c3ccccc3)c(-c3ccccc3)n2)c1	9.4%	-0.9%	1.1	-11.8%	-5.4%
Cc1ccc(CNC(=O)C2CCCN(S(=O)(=O)c3ccc4c(c3)oc(=O)n4C)C2)cc1 (stereo not given)	nt	-2.2%	nt	-12.4%	-6.8%
Cc1nnc(NC(=O)CSc2ccc(-c3cccnc3)nn2)s1	39.8µM*	8.6%	5.6	12.7%	-4.7%
CN1CCN(c2ncc3nc(-c4ccc(Cl)cc4)c(=O)n(CCC#N)c3n2)CC1	16.3%	nt	4.7	nt	nt
O=C(Nc1ccc(CN2CCCCC2)cc1)Nc1ccc(Br)cc1Cl	79.4µM*	?	2.0	?	-0.2%
Clc1cccc(N/N=C/c2ccc(N3CCOCC3)cc2)c1	8.2%	14.3%	-1.4	?	?
Cc1ncc(CO)c(/C=N/NC(=S)Nc2ccc(Cl)c(Cl)c2)c1O	50.1µM*	-2.7%	-3.0	25.1µM*[quencher]	?
O=C(C=C=Nc1ccccc1)C(=O)N=C=Cc1ccccc1	-0.6%	?	1.2	?	10µM*
COC(=O)c1ccc(NC(=S)NC(=O)c2c(Cl)cnn2C)cc1	50.1µM*	-4.3%	3.6	-6.6%	1.1%
COc1cccc(N=Nc2c(=O)[nH]n3c(=O)c4c([nH]c23)CCC4)c1	-26.8%	7.2%	-0.4	-20.7%	7.08µM*
O=C(O)CC(C(=O)O)N1C(=O)/C(=C/c2ccc(-c3nc4ccccc4s3)o2)SC1=S (stereo not given)	8.91µM*	?	0.0	-25.6%	7.94µM*
COc1ccccc1OCC(=O)NNc1c2ccccc2nc2ccccc12	4.7%	?	0.9	15.8µM*[quencher]	17.8µM*
CCC(C)NC(=O)CSc1nc2cc3c(cc2c(=O)n1CCCCCC(=O)NCc1ccc(OC)cc1)OCO3 (stereo not given)	nt	-7.6%	nt	-0.5%	6.5%
COc1ccc(/C=N/c2oc(-c3ccccc3)cc2C#N)cc1OC	79.4µM*	-9.5%	-20.7	2.9%	-0.5%
COc1cccc(NC(=S)N(CCCN2CCCC2)Cc2cccn2Cc2ccc(Cl)cc2)c1	6.6%	4.9%	-0.6	?	?
S=c1[nH]nc(Nc2cccc3ccccc23)s1	39.8µM*	-2.7%	5.0	?	?
Cc1ccccc1-c1cc(N(C)Cc2ccco2)ncn1	-29.5%	nt	0.6	nt	nt
NNC(=S)Nc1c(F)cc(F)cc1Br	79.4µM*	8.0%	-1.8	-21.6%	?
CC(=O)N(c1ccc2oc(=O)sc2c1)S(=O)(=O)c1ccccc1	8.91µM*	-10.5%	3.0	-15.9%	?
O=C(CSc1nc2ccccc2s1)NNC(=S)Nc1ccc(Br)cc1	14.1%	2.4%	nt	?	?
CCOC(=O)CNC(=O)CSc1nc(N)cc(N)n1	18.2%	2.0%	-0.4	6.7%	6.8%
Cc1ccc(NC(=O)c2ccc3nc(N4CCOCC4)sc3c2)c(Cl)c1	50.1µM*	nt	-1.2	nt	nt
CCCCCc1ccc(OCCCC[n+]2ccccc2)c(CCCCC)c1	35.5µM*	4.2%	2.3	6.3%	-16.2%
